This note sets out measurements from PubChem BioAssay AID2241 (Broad Institute, 2010).

The whole screen tested about 21,000 compounds, of which about 110 (0.52%) were called active. The full list was thinned out, with actives kept by preference. A number with no mark means an inactive call.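 How the source made its calls: active means most replicate scores above 10, or exactly half above 10 with mean activity above 10; inconclusive means mean activity below 10 while half the replicates exceed 10; inactive means most replicate scores below 10.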

This assay can be described thus: inducers of caspase activity in MEF A1-2A-BIM cells, primary screen, A1 inhibitor project, cell-based, CaspaseGlo luminescence (AID 2241).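 Further: effector caspase 3 and 7 activity cleaving a DEVD luciferin substrate.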 The settings on record: caspase-Glo luminescence, 3 h, active compounds read high, percent of clofoctol signal, DMSO as zero, concentration not given here.
In the case of `CCOC(=O)c1cc(-c2ccnn2S(=O)(=O)c2ccc(C)cc2)on1`, the caspase activation is -0.165%.

In the case of `Cc1ccccc1N=C(N)N=C(N)N`, the caspase activation was 0.116%.

On to `O=C(CSc1nc2ccccc2o1)Nc1ccccn1`, for which the caspase activation is -3.01%.

`COC(=O)c1c(C)c(=O)[nH]c2ccccc12`: the caspase activation was 0.776%.

Regarding `CCN(CCCn1c(=S)[nH]c2cc3c(cc2c1=O)OCO3)c1cccc(C)c1`, the caspase activation was 0.124%.

`O=C(CC1N=C2c3ccccc3N=C(SCc3ccccc3F)N2C1=O)NC1CCCCC1` (stereo not given): the caspase activation was -0.498%.

As for `CCC(=O)Nc1ccccc1C(=O)Nc1ccccc1`, the caspase activation is 0.303%.

As to `CCOC(=O)N1CCC(NC(=O)NCc2noc3ccccc23)CC1`, the caspase activation is 0.501%.

In the case of `CC1=CCC(C(=O)O)(C(=O)NCc2ccccc2)C(c2ccc(Br)cc2)C1` (stereo not given), the caspase activation is 0.252%.

Take `CCOC(=O)c1cn(CC)c2cc(F)c(F)cc2c1=O`: the caspase activation is 0.158%.

In the case of `Cc1ccc(-c2nc(Nc3ccccc3F)sc2C)cc1`, the caspase activation was -0.917%.

Consider `CCOC(=O)C1CCC(CN(Cc2ccccc2)S(=O)(=O)c2ccc(F)c(C)c2)CC1` (stereo not given), for which the caspase activation was 0.544%.

As for `COc1ccc(-c2nn(C)c3ccccc23)cc1`, the caspase activation was -6.81%.

For `CCN1C(=O)c2ccccc2Sc2ccc(NC(=O)N3CCc4ccccc43)cc21`, the caspase activation was -0.754%.

For `CCc1ccccc1NC(=O)c1ccc2snnc2c1`, the caspase activation was 0.441%.

As for `CCN(CC)C(=S)SCc1nc(N)nc(Nc2ccccc2)n1`, the caspase activation is 0.133%.

Consider `Cc1ccc(S(=O)(=O)Nc2ccc3oc(C)c(C(=O)NN)c3c2)cc1`, for which the caspase activation was 0.426%.

`C[C@@H]1CN([C@H](C)CO)C(=O)c2cc(N(C)C)ccc2O[C@@H]1CN(C)S(C)(=O)=O`: the caspase activation was 1.19%.

Turning to `COc1ccc(CN(C)C[C@@H]2Oc3ccc(NC(=O)NC(C)C)cc3C(=O)N([C@@H](C)CO)C[C@H]2C)cc1`, the caspase activation is -0.804%.

`Cc1cc(-c2cccs2)c2c(N)c(C(=O)c3ccccc3)sc2n1`: the caspase activation is 1.1%.

Consider `C[C@H](CO)N1C[C@H](C)[C@H](CN(C)S(=O)(=O)c2cn(C)cn2)Oc2ccc(NS(=O)(=O)c3ccccc3)cc2C1=O`, for which the caspase activation was 0.0901%.

As for `O=S(=O)(NCc1ccc(-c2cccs2)cc1)c1cccs1`, the caspase activation was 0.285%.

Consider `CCOC(=O)c1cc(-c2ccccc2)n(-c2ccccc2C)n1`, for which the caspase activation was -0.391%.

For `O=c1oc2ccccc2cc1-c1ccc(Cl)cc1`, the caspase activation was -4.58%.

On to `NC(=O)N1CCc2ccccc21`, for which the caspase activation was 0.412%.

For the molecule `C=CCn1c2ccccc2c2nnc(SCCCC(=O)c3ccc(F)cc3)nc21`, the caspase activation is -0.988%.

On to `CN(C)c1ccc(/C=C(\C#N)S(=O)(=O)c2ccccc2)cc1C#N`, for which the caspase activation is 0.997%.

As to `Cc1ccc(-n2c(C)nc3sc4c(c3c2=O)CCC4)cc1`, the caspase activation was 0.54%.

As to `O=C(NCc1ccc2c(c1)OCO2)c1sc(=S)n2c1[nH]c(=O)c1ccccc12`, the caspase activation was -0.669%.

Take `O=C(Nc1ccc(Cl)cc1)Nc1ccc(N2CCN(c3ncccc3C(F)(F)F)CC2)nc1`: the caspase activation was -0.335%.

As to `O=C(c1cccc(Cl)c1)N(Cc1ccccc1)Cc1ccccc1`, the caspase activation was -0.527%.

`COc1ccc(N/C(N)=N/c2nc(CSc3nc4ccccc4s3)cc(=O)[nH]2)cc1`: the caspase activation is -0.646%.

Turning to `COc1nnc(-c2ccc(C)c(S(=O)(=O)N(C)C)c2)c2ccccc12`, the caspase activation is 0.109%.

`Cc1ccc(C23CC4CC(CC(CN)(C4)C2)C3)cc1C`: the caspase activation was 4.34%.

Regarding `CC(C)CC1NC(=O)N(c2ccccc2)C1=O` (stereo not given), the caspase activation is 0.301%.

As to `COc1cc(C2OC(c3ccc(O)c(OC)c3)C(C)(O)C2C)ccc1O` (stereo not given), the caspase activation is 0.0643%.

Turning to `CCC(CC)NC(=O)C1c2ccccc2Oc2ccccc21`, the caspase activation is 0.418%.

With `COc1cc(C2c3c(cc(OC)c(O)c3OC)CC(CO[C@@H]3O[C@H](CO)[C@@H](O)[C@H](O)[C@H]3O)C2CO)cc(OC)c1O` (stereo not given in full), the caspase activation is -0.412%.

`C[C@H]1O[C@@H](O[C@H]2[C@@H](O)C[C@H](O[C@H]3[C@@H](O)C[C@H](O[C@H]4CC[C@]5(C)C6C[C@@H](O)[C@]7(C)[C@@H](C8=CC(=O)OC8)CC[C@]7(O)C6CC[C@@H]5C4)O[C@@H]3C)O[C@@H]2C)C[C@H](O)[C@@H]1O` (stereo not given in full): the caspase activation was 0.786%.

As to `O=C(NCc1ccccc1Cl)C1=CSCCO1`, the caspase activation was -0.087%.

Consider `COc1ccccc1C(=O)N/C(=C\c1ccccc1)C(=O)N1CCOCC1`, for which the caspase activation was -0.546%.

With `COc1ccc(S(=O)(=O)Nc2ccc3c(c2)C(=O)N([C@H](C)CO)C[C@H](C)[C@H](CN(C)S(=O)(=O)c2ccc(Cl)cc2)O3)cc1`, the caspase activation was 0.103%.

Consider `C[C@H]1CN([C@@H](C)CO)C(=O)c2cc(NC(=O)CCC(F)(F)F)ccc2O[C@H]1CN(C)Cc1ccc(C(=O)O)cc1`, for which the caspase activation is 0.236%.

`C[C@@H]1CN([C@H](C)CO)C(=O)c2cc(NC(=O)c3ccncc3)ccc2O[C@H]1CN(C)Cc1ccc(Oc2ccccc2)cc1`: the caspase activation was -0.569%.

Regarding `C=CCn1cc(C=C2C(=O)N(C)C(=S)N(C)C2=O)c2ccccc21`, the caspase activation was 1.19%.

Turning to `COc1ccc(NC(=O)Nc2ccc3c(c2)C(=O)N([C@@H](C)CO)C[C@H](C)[C@@H](CN(C)C(=O)NC2CCCCC2)O3)cc1`, the caspase activation is -0.437%.

On to `CCn1c(=O)c2c(n3c(SCC(N)=O)nnc13)-c1ccccc1CC21CCCCC1`, for which the caspase activation is 1.18%.

Consider `O=C(Nc1ccccc1)Nc1ccc(C2SCCS2)cc1`, for which the caspase activation is -6.29%.

`C[C@H](CO)N1C[C@H](C)[C@H](CN(C)S(C)(=O)=O)Oc2ccc(NC(=O)CCCN(C)C)cc2C1=O`: the caspase activation is 0.894%.

With `Cc1ccc(O)c(C(C)(C)C)c1`, the caspase activation is -0.605%.
